# IL1B secr inh: qHTS for Inhibitors of Inflammasome Signaling: IL-1-beta AlphaLISA Primary Screen; THP-1 LPS/ATP IL-1B secretion, AlphaLISA, 16 h; active compounds read low; activity change, % at 57.5 µM; 360,000 compounds, 4.7% hits; AID 743279, 2014; in the data active = activity change below about -50%; inconclusive = mostly about -30% to -49%
#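 THP-1 cells pretreated 1 hr with compounds (up to 57.5 uM final), then stimulated with LPS (250 ng/mL final) plus ATP (1.25 mM final); secreted IL-1B measured by AlphaLISA after 16 hr, decreased signal indicating inhibition.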
# ELG1 repair inh: qHTS screen for small molecules that inhibit ELG1-dependent DNA repair in human embryonic kidney (HEK293T) cells expressing luciferase-tagged ELG1; HEK293T ELG1-luciferase reporter, luminescence, 16 h; DNA damage induced by 5-fluorouridine; Potency, µM (highest dose often 46.1 µM), usual class: inhibitors; 330,000 compounds, 2.3% hits; AID 504467, 2011; note: nearly all actives have a fitted effect of over 55% in size
#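 HEK293T cells expressing luciferase-tagged ELG1 (2,000/well) received 5-Fluorouridine plus compound or DMSO for 16 hr at 37 °C. Luciferase was read by ONE-Glo luminescence after 30 min at room temperature.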
# TDP1 cell CPT: qHTS for Inhibitors of human tyrosyl-DNA phosphodiesterase 1 (TDP1): qHTS in cells in presence of CPT; AID 686979, 2013; 420,000 compounds, 12% hits; chicken DT40 Tdp1-/-;hTDP1 cells + 20 nM CPT, ATP luminescence, 48 h; Potency, µM (titrated, usually from 46.2 µM), hits mostly inhibitors; note: nearly all actives have a fitted effect of over 55% in size
#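 Chicken DT40 Tdp1-/- cells stably complemented with human TDP1 were seeded at 400 cells/well in medium containing 20 nM camptothecin, exposed to pin-transferred compounds, and grown at 37 °C for at least 48 hr. Viability was read as ATP luminescence.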
# HT1080NT lethal: qHTS for induction of synthetic lethality in tumor cells producing 2HG: qHTS for the HT-1080-NT fibrosarcoma cell line; HT-1080-NT fibrosarcoma viability, CellTiter-Glo ATP luminescence, 48 h; Potency, µM (series often up to 46.1 µM), actives largely listed as cytotoxic; 360,000 compounds, 1.6% hits; AID 686970, 2013;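 note: NT is the 2HG producing partner of a matched IDH1 knockdown line; nearly all actives have a fitted effect of over 55% in size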
#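 750 cells/well, RPMI + 5% FBS; 2 h settle, compound pin-transfer, 48 h at 37 degrees C. CellTiter-Glo 10 min RT, luminescence. Normalized to DMSO and media-only wells.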
# HT1080 IDH1KD tx: qHTS for induction of synthetic lethality in tumor cells producing 2HG: qHTS for the HT-1080-IDH1KD cell line. HT-1080 IDH1 knockdown viability, ATP luminescence, 48 h. Potency, µM (doses to about 46.1 µM), hits mostly cytotoxic. 360,000 compounds, 2% hits
#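 Assay cells: HT-1080 with IDH1 knockdown, 750 per well, RPMI/5% FBS. Exposure: 48 h at 37 °C following 2 h pre-incubation. Read: CellTiter-Glo luminescence; fitted concentration-response, curve class assigned.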
# TDP1 cell noCPT: qHTS for Inhibitors of human tyrosyl-DNA phosphodiesterase 1 (TDP1): qHTS in cells in absence of CPT; Potency, µM (titrated, usually from 46.2 µM), hits mostly inhibitors; 420,000 compounds, 15% hits; DT40 Tdp1-/- hTDP1 cells, no CPT, ATP luminescence, 48 h; note: nearly all actives have a fitted effect of over 55% in size
#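 Luminescent ATP content (CellTiter-Glo) served as the growth readout. Knockout chicken DT40 cells expressing human TDP1 were exposed to compounds without camptothecin for a minimum 48 hr at 37 °C.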
# Hits are given with their value; - = inactive; ? = inconclusive; . = no result given; [ ] = remark or other dose. Hits are enriched below; roughly 19% of the tested compounds scored in any of these assays. Unless noted, calls come from the whole dose curve; as a rule, active = well fitted curve in the direction sought with a large enough effect; inconclusive = small, poorly fitted or top-dose-only effect, or another doubt; inactive = no such curve, though single readings can be large; an effect the other way counts as inactive or inconclusive.
SMILES,IL1B secr inh,ELG1 repair inh,TDP1 cell CPT,HT1080NT lethal,HT1080 IDH1KD tx,TDP1 cell noCPT
Cc1cccc(-c2cc3nc(C)cc(NCCCn4ccnc4)n3n2)c1,-106,-,?,?,?,23µM
CCSc1ccc(-c2cc(NC=O)c3ncc(-c4cccc(C(=O)NCCN(C)C)c4)n3c2)cc1,-108,.,4.6µM,18µM,?,3.3µM
CCC(=O)Nc1nc2ccc(NC(=O)c3cc(OC)c(OC)c(OC)c3)cc2s1,-52,?,?,-,-,21µM
CSc1ccc(/C=N/N(C)S(=O)(=O)c2ccc(C)cc2)cc1,-,-,?,-,-,7.3µM
COC(=O)c1ccccc1NC(=O)c1cccc(NC(=O)c2ccc(Br)o2)c1C,-,?,2.9µM,13µM,10µM,1.8µM
CN(C)/C=C1\N=C(c2ccccc2)OC1=O,-,-,-,-,-,-
CCOc1ccc(-c2c(C)n([O-])c3c([n+]2=O)CCCCC3)cc1,-,-,-,-,-,-
COc1ccc(NC(=O)C2Cc3c(-c4ccccc4Oc4ccccc4)ccnc3O2)cn1 (stereo unspecified),-,.,15µM,-,-,15µM
CCn1cc(C(=O)NCC(OC)OC)c(=O)c2cc(S(=O)(=O)N(C)C3CCCCC3)ccc21,-,9.2µM,?,?,-,-
CC(C)c1nc(SCC(=O)Nc2ccc(N(C)C)cc2)c2ccccc2n1,-,?,23µM,-,?,?
Cc1ccc2c(c1)c1c(n2CC(O)Cn2nc(C)c(Br)c2C)C(=O)CCC1 (stereo unspecified),-,?,21µM,-,-,21µM
COC(=O)c1sccc1S(=O)(=O)N(CC(=O)Nc1c(C)cccc1C)c1ccc(C)c(C)c1,.,.,16.4µM,.,.,-
CC1(C)Cc2c(sc3nc(-c4ccccc4)n(N)c(=O)c23)CO1,-75.7,-,-,-,-,-
Cc1cc([N+](=O)[O-])cc(/C=N\NC(=O)C2COc3ccccc3O2)c1O (stereo unspecified),-,20.6µM,16.4µM,?,?,13µM
COCCN1Cc2cc3cc(C)ccc3nc2SC1=Nc1ccc(OC)cc1,-53,-,?,-,-,?
COc1ccccc1/C=C/C(=O)N1CCCC1,-,-,-,-,-,?
O=C(Cc1ccc(Cl)cc1)NC1CCCCCC1,-,?,-,-,-,-
Cc1ccc(OCCCCN2CCC(C)CC2)c(Br)c1,-,-,23µM,-,-,?
CCOC(=O)Cc1csc(NC(=O)COc2ccc(N(C)S(=O)(=O)c3ccc(C)cc3)cc2)n1,-,18µM,-,-,-,-
O=C(CCCCCn1c(=O)c2sccc2n(CC(=O)Nc2ccccc2F)c1=O)NCc1ccc2c(c1)OCO2,.,.,?,.,.,-
O=S(=O)(c1ccccc1)N1N=C(c2cccs2)CC1c1cccc(O)c1 (stereo unspecified),?,?,?,-,-,16.4µM
CCCCCCCCC(=O)N1C(C)CCC1C (stereo unspecified),-,.,?,-,-,?
CC(C)[C@@H](CO)NC(=O)[C@H]1O[C@@H](n2cnc3c(N)ncnc32)[C@H](O)[C@@H]1O,-,.,-,-,-,-
COc1cccc(-c2nnc3sc(-c4ccccn4)nn23)c1,-,-,?,-,-,23µM
Nc1ccc(N2CCOCC2)c(S(=O)(=O)Nc2ccccc2Cl)c1,-,-,-,-,-,-
SMILES,IL1B secr inh,ELG1 repair inh,TDP1 cell CPT,HT1080NT lethal,HT1080 IDH1KD tx,TDP1 cell noCPT
COC(=O)/C=C/c1ccc2c(c1)OCO2,-,-,-,-,-,-
Cc1ccc(S(=O)(=O)N(C)C)cc1NC(=O)c1cc(=O)c2ccccc2o1,-,-,-,-,-,?
Cc1ccc(CN(C(=O)COc2cccc([N+](=O)[O-])c2)c2ccccn2)cc1,.,.,?,.,.,21µM
Cc1c2c(nc3ccccc13)CCC(C(C)(C)C)C2 (stereo unspecified),-,?,?,-,-,?
O=C(c1ccc(N2CN(C(=O)c3ccco3)c3nc4ccccc4nc32)cc1)N1CCOCC1,-59.4,?,13µM,?,-[9.24 µM],23.1µM
COc1cc(C(=O)Nc2ccc(NC(=O)c3ccccc3Cl)nc2)cc(OC)c1OC,-,-,?,-,-,?
CC1(C(=O)NCc2ccccc2Br)CCN1Cc1ccc2ccccc2c1 (stereo unspecified),-,.,21µM,-,?,?
COc1ccc(-n2c(=O)c3c4c(sc3n(Cc3ccc(C)cc3C)c2=O)CCC4)c(OC)c1,.,.,18µM,.,.,?
CC(C)OP(=O)(OC(C)C)C1(NS(=O)(=O)c2ccc(Cl)cc2)C=C(Cl)C(=O)C(Cl)=C1,-,-,?,?,?,?
O=C(NCC(c1cccnc1)N1CCN(c2ccc(F)cc2)CC1)c1ccco1 (stereo unspecified),-,-,?,-,-,16µM
C=CCn1c(NCc2ccco2)nc2ccccc21,-,-,-,-,-,-
Cc1cnc(-n2ncc(C(=O)N[C@H]3CCCCNC3=O)c2C2CC2)nc1-c1cccs1,.,.,-,.,.,-
N#Cc1ccc(Oc2ccc(NC(=O)C3CC=CCC3C(=O)O)cc2)cc1 (stereo unspecified),-,-,-,-,-,?
Cc1sc2nc(CN3CCOCC3)nc(Cl)c2c1C,-96,-,-,-,-,-
O=C(Cn1c(=O)n(-c2cccc(Cl)c2)c(=O)c2sc3ccccc3c21)NC1CCCCC1,.,.,23.1µM,.,.,?

# From PubChem BioAssay
